Experimental findings from PubChem BioAssay (NCATS) are described below.

In test [1] the target is Beta-2 adrenergic receptor (Homo sapiens) (UniProt P07550). In words: qHTS validation assay of beta-arrestin-biased ligands of beta2-adrenergic receptor (AID 485366). A digest of the protocol:
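Tango cells (recombinant beta2-AR with recombinant beta-arrestin; recruitment releases tTA driving luciferase) were treated with compounds titrated up to 46 microM for 18 hr at 37 degrees C. Luminescence gave %Activity, and concentration-response curves were curve-classified.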
On the technique in general: In qHTS, concentration-response curves come from the screen itself.

Test [2] can be described thus: Quantitative high throughput screen for delayed death inhibitors of the malarial parasite plastid, 96 hour incubation (AID 488745). Also: nearly all actives have a fitted effect of over 70% in size. Also: potency is read from the fitted curve at half-maximal effect. Put shortly:
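P. falciparum carrying an integrated firefly luciferase reporter, grown in erythrocytes (2% hematocrit, 0.1% parasitemia final) in RPMI 1640/0.5% Albumax, was exposed to compound for 96 h (two generations) at 37 C, 5% CO2. Luminescence decrease indicated growth inhibition.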

Test [3] can be described thus: Quantitative high throughput screen for delayed death inhibitors of the malarial parasite plastid, 48 hour incubation (AID 488752). Also: nearly all actives have a fitted effect of over 65% in size. Also: potency is read from the fitted curve at half-maximal effect. A digest of the protocol:
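Erythrocytes infected with P. falciparum carrying an integrated firefly luciferase reporter (2% hematocrit, 0.1% parasitemia final) were exposed to compounds in RPMI 1640/0.5% Albumax for 48 h at 37 C, 5% CO2. Growth inhibition was scored as reduced luminescence.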

The target of test [4] is Thioredoxin reductase 1, cytoplasmic (Rattus norvegicus) (UniProt O89049). Nature of the test: qHTS Assay for Substrates of Mammalian Selenoprotein Thioredoxin Reductase 1 (TrxR1) (AID 488772).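 Also: NADPH fluorescence in the first read after selenite addition and not the 8 min delta; series mostly up to about 57 µM; a drop in NADPH fluorescence below the no-compound background marks a TrxR1 substrate.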 Put shortly:
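Quantitative HTS in Tris-HCl buffer at pH 7.5 with EDTA and Tween-20, using rat TrxR1, 400 uM NADPH and 400 uM selenite (final). A fall in initial NADPH fluorescence relative to background marked substrate behaviour.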

For test [5], the target named is Flap endonuclease 1 (Homo sapiens) (UniProt P39748). In words: qHTS Validation Assay for the Inhibitors of Human Flap endonuclease 1 (FEN1) (AID 488816). A digest of the protocol:
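FEN1, dispensed as a 10 nM reagent, was preincubated with pin-transferred compounds for 15 min at room temperature before substrate was added (50 nM final). Plates were read at 0 and 15 min, and a four-parameter Hill equation was fitted to the concentration-response data.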

The target of test [6] is M-phase phosphoprotein 8 (Homo sapiens) (UniProt Q99549). In words: qHTS Validation Assay for Inhibitors for MPP8 Chromodomain Interactions with Methylated Histone Tails (AID 488949). Also: nearly all actives have a fitted effect of over 55% in size. Also: potency is read from the fitted curve at half-maximal effect. Put shortly:
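MPP8 (50 nM) was preincubated with biotinylated H3(1-18)K9me3 peptide (50 nM) in PBS pH 7.4, 0.01% Tween-20 for 30 min at room temperature, then with compounds for 30 min; binding was detected by AlphaScreen.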

The target in test [7] is Chromobox protein homolog 1 (Homo sapiens) (UniProt P83916). Nature of the test: qHTS Validation Assay for Inhibitors of HP1-beta Chromodomain Interactions with Methylated Histone Tails (AID 488953). Also: nearly all actives have a fitted effect of over 50% in size. Also: potency is read from the fitted curve at half-maximal effect. A digest of the protocol:
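HP1-beta (50 nM) was preincubated 30 min at room temperature with biotinylated H3(1-18)K9me3 peptide (50 nM) in PBS pH 7.4, 0.01% Tween-20, then with compounds 30 min. AlphaScreen signal was read after streptavidin donor/nickel chelate acceptor beads (10 ug/mL final).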

Test [8] deals with Methanococcus maripaludis chaperonin (MmCpn) (UniProt Q6LX38). In words: High-Throughput Screening for Modulators of Cytosolic Chaperonin Activity: MmCpn Primary Screen (AID 488978).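 Also: 50 nM MmCpn enzyme hydrolysing 30 µM ATP at 37 °C.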 A digest of the protocol:
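MmCpn (50 nM final) was preincubated with compound 5 min at RT, then 30 uM ATP (final) was added and the reaction ran 10 min at 37C. ADP produced was detected by Transcreener HTRF (ex 320 nm; em 590/665 nm).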

Test [9] addresses Thioredoxin reductase 1, cytoplasmic (Rattus norvegicus) (UniProt O89049). In words: qHTS Assay for Inhibitors of Mammalian Selenoprotein Thioredoxin Reductase 1 (TrxR1) (AID 488773).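 Also: drop in NADPH fluorescence over an 8 min run after selenite addition; series mostly up to about 57 µM; nearly all actives have a fitted effect of over 40% in size.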 The following applies: Potency: inhibition. Put shortly: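 Steps: enzyme (90 nM) plus NADPH (400 uM final), 5 min at ~22 deg C; compound added, 15 min; selenite (400 uM final) added; fluorescence followed for 8 min. Concentration-response curves derived from the normalized delta values.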

Records with an inconclusive call do not appear. Some compounds were tested as several samples or in several runs, with calls that do not always agree. Calls of active or inactive are those of the source. Calls follow the shape of the dose curve; as a rule, active = well fitted curve in the direction sought with a large enough effect; inconclusive = small, poorly fitted or top-dose-only effect, or another doubt; inactive = no such curve, though single readings can be large; an effect the other way counts as inactive or inconclusive.

M-phase phosphoprotein 8 (Homo sapiens), sequence (Q99549 whole entry, looked up): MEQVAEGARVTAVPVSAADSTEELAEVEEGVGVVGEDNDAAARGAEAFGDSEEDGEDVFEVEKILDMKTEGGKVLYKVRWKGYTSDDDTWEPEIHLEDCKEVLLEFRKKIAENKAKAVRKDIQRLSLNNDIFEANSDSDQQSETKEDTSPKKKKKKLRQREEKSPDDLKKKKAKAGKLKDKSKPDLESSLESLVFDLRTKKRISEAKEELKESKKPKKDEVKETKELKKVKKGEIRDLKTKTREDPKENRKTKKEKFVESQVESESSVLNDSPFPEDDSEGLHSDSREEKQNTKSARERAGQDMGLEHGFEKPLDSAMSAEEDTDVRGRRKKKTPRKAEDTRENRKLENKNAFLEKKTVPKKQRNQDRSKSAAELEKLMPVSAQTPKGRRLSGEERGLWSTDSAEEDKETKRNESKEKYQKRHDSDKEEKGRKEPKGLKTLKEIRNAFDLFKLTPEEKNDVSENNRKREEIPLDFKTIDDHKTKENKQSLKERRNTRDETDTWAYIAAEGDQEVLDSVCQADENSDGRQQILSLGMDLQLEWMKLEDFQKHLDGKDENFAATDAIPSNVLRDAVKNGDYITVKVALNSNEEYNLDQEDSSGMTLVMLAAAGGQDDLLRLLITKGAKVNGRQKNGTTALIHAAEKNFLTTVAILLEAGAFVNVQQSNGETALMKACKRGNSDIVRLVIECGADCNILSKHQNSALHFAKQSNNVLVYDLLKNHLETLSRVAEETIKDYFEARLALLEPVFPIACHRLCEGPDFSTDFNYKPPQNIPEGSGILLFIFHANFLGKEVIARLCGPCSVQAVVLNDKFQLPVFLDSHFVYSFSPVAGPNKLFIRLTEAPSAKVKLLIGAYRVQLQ
Methanococcus maripaludis chaperonin (MmCpn), sequence (Q6LX38 1-543): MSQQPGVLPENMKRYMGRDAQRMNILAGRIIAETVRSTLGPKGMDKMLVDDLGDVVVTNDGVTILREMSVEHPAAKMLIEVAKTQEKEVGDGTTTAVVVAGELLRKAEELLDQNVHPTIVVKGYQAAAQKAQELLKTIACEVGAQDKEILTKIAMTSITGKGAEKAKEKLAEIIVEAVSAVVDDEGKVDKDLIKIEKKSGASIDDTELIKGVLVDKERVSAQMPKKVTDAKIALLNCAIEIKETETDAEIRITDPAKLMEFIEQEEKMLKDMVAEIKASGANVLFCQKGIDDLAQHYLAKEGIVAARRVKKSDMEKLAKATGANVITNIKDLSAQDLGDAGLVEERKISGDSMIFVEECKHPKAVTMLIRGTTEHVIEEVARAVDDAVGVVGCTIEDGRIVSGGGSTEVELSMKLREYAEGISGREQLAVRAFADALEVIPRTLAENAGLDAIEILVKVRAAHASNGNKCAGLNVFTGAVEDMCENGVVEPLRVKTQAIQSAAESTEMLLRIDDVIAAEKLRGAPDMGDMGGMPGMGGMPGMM
Beta-2 adrenergic receptor (Homo sapiens), sequence (P07550 whole entry, looked up): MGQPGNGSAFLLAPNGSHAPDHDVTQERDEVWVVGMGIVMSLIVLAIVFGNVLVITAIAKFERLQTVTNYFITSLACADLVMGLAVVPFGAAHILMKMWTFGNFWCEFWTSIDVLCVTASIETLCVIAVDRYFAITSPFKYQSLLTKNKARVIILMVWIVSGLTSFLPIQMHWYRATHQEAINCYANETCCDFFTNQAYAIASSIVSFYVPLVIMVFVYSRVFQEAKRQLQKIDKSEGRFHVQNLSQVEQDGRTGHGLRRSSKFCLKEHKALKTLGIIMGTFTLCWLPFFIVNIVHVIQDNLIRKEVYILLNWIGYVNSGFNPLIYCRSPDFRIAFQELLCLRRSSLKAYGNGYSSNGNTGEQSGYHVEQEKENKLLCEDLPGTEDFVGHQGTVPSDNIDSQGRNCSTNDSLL
Chromobox protein homolog 1 (Homo sapiens), sequence (P83916 whole entry, looked up): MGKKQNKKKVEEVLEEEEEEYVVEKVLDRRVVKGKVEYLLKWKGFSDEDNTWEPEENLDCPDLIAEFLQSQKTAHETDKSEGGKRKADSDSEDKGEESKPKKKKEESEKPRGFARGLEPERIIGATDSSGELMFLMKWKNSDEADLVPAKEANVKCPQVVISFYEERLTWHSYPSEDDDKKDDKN
Thioredoxin reductase 1, cytoplasmic (Rattus norvegicus), sequence (O89049 whole entry, looked up): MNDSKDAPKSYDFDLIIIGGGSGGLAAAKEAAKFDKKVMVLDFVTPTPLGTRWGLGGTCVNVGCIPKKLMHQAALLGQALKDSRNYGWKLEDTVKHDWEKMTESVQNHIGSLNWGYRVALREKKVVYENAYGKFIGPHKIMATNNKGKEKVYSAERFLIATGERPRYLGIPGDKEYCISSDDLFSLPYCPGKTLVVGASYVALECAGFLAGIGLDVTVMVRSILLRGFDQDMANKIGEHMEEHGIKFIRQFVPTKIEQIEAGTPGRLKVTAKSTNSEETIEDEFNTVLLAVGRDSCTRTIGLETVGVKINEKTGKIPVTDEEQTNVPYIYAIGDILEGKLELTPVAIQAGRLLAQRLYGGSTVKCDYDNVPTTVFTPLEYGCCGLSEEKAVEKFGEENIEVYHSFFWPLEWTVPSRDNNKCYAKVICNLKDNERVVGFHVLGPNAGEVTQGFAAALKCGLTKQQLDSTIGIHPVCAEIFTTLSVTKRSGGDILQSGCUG
Flap endonuclease 1 (Homo sapiens), sequence (P39748 whole entry, looked up): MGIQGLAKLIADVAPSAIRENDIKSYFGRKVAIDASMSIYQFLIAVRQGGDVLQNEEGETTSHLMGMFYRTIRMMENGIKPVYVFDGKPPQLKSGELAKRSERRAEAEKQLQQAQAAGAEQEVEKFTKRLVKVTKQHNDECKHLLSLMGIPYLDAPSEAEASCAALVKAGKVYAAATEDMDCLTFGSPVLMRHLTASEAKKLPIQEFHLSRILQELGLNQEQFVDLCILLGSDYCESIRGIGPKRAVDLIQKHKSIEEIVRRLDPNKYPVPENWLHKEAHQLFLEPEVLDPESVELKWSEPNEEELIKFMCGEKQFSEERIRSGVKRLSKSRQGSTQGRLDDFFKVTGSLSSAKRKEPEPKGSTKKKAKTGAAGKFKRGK

Take `Cc1cccc(C(=O)NCN2CCN(c3ccccc3C#N)CC2)c1`: the molecule was called inactive in test [1] and in test [4]. The Potency result in test [2], in [3], in test [5], in test [6] and in test [7] was “inactive” each time.
As to `C/C(=C\c1ccc(C(=O)O)cc1)c1ccc2c(c1)C(C)(C)CCC2(C)C`, the molecule was classed as inactive in [1], in test [4] and in [8]. For the same molecule, the Potency entry in test [2], in [3], in test [5], in [6] and in [7] was “inactive” each time.
Consider `CC1CCN(CC[C@H]2CCCN2S(=O)(=O)c2cccc(O)c2)CC1`, for which the outcome in test [1], in test [4] and in test [8] was inactive. The Potency result in test [2], in test [3], in test [9], in [6] and in test [7] was “inactive” throughout.
Consider `CCn1c(=O)[nH]c2cc(Cl)c(Cl)cc21`, for which the molecule was called inactive in test [1], in test [4] and in test [8]. Besides, the Potency entry in [2], in test [3], in test [6] and in test [7] was “inactive” each time.
Take `CO/N=C(\C(=O)N[C@@H]1C(=O)N2C(C(=O)O)=C(CSc3nc(=O)c(O)nn3C)CSC12)c1csc(N)n1` (some centres not stated): the call in test [1], in test [4] and in test [8] was inactive. The Potency result in [2], in [3] and in [5] was “inactive” each time. Further, the Potency in test [6] was 44.7 µM (active) and inactive.
`CN1CCCC1CCOC(C)(c1ccccc1)c1ccc(Cl)cc1` (configuration not stated): the molecule was called inactive in test [1], in test [4] and in test [8]. Moreover, the Potency in test [2] was 8.28 µM (active); in [3], 10.4 µM (active). Also, the Potency result in test [9] and in test [6] was “inactive” throughout.
On to `COc1cc(C(O)C(=O)O)ccc1O` (configuration not stated), for which the result in test [1], in test [4] and in test [8] was inactive. In addition, the Potency entry in [2], in test [3], in [5], in [6] and in test [7] was “inactive” each time.
For the molecule `NCCC1CCCC(CCN)N1` (configuration not stated), the molecule was called inactive in [1], in test [4] and in test [8]. Besides, the Potency result in test [2], in test [3], in [9], in test [6] and in test [7] was “inactive” in each case.
Take `NC(=O)CNCCC(c1ccccc1)c1ccccc1`: the call in test [1], in [4] and in test [8] was inactive. Besides, the Potency result in [2], in test [3], in [9], in [6] and in [7] was “inactive” in each case.
In the case of `CCSC(=N)N`, the molecule was called inactive in test [1], in [4] and in test [8]. In addition, the Potency entry in test [2], in test [3], in test [9], in test [5] and in test [6] was “inactive” throughout.
As to `CCCCCCCC/C=C\CCCCCCCC(=O)NCCc1ccc(O)c(O)c1`, the molecule was called inactive in [1] and in [8]. The Potency in test [2] was 14.7 µM (active); in test [3], 13.1 µM (active). In addition, the Potency result in test [5] and in test [6] was “inactive” in each case.
`CC(=O)[C@H]1CCC2C3CC=C4C[C@@H](OS(=O)(=O)O)CC[C@]4(C)C3CC[C@@]21C` (some centres not stated): the call in [1], in test [4] and in test [8] was inactive. Moreover, the Potency result in test [2], in [3], in [9], in test [6] and in test [7] was “inactive” throughout.
For the molecule `Nc1nc2[nH]c(=O)cnc2c(=O)[nH]1`, the outcome in test [1] and in [8] was inactive. In addition, the Potency result in test [2], in test [3], in test [5] and in test [6] was “inactive” each time.
`O=C1C2C=CC=CC2=NC(=S)N1CCN1CCC(=C(c2ccc(F)cc2)c2ccc(F)cc2)CC1` (configuration not stated): the outcome in test [1], in test [4] and in test [8] was inactive. Also, the Potency result in [2], in test [3], in [9] and in test [5] was “inactive” each time. In [6], the Potency is 50.1 µM (active) and inactive.
Turning to `N[C@@H](Cc1c[nH]c2ccccc12)C(=O)O`, the result in test [1], in [4] and in [8] was inactive. Moreover, the Potency entry in test [2], in test [3], in test [5], in [6] and in test [7] was “inactive” each time.
Turning to `N=C(N)SCCN`, the molecule was called inactive in [1], in test [4] and in [8]. Further, the Potency entry in [2], in test [3], in test [9], in [5], in [6] and in test [7] was “inactive” throughout.
For `NC(N)=NC(N)=Nc1cccc(Cl)c1`, the call in [1], in test [4] and in test [8] was inactive. Also, the Potency in test [2] was 9.28 µM (active). Further, the Potency entry in [3], in [9], in test [5], in test [6] and in test [7] was “inactive” each time.
For the molecule `COC(=O)C(N)Cc1ccc(Cl)cc1` (configuration not stated), the call in test [1] and in test [4] was inactive. Also, the Potency entry in [2], in test [3], in test [9] and in test [6] was “inactive” each time. Moreover, in test [7], the Potency is 0.0067 µM (active).
As for `CCCCCCCCCCCCCCC[C@H](O)[C@H](N)CO`, the molecule was classed as inactive in test [1], in [4] and in test [8]. Moreover, the Potency entry in test [2], in test [3], in test [9] and in [6] was “inactive” each time. Also, the Potency in test [7] is 89.1 µM (active).
With `Nc1ncnc2c1c(-c1ccc(Oc3ccccc3)cc1)cn2C1CCCC1`, the call in test [1], in test [4] and in [8] was inactive. For the same molecule, the Potency was 7.38 µM (active) in test [2] and 9.28 µM (active) in [3]. The Potency result in test [9] and in test [5] was “inactive” in each case.
With `O=c1onc2cnc3ccccc3n12`, the result in test [1], in [4] and in [8] was inactive. The Potency result in test [2], in [3], in [9], in test [5] and in [6] was “inactive” in each case.
For the molecule `C[N+](C)(C)CC=O`, the outcome in test [1], in test [4] and in test [8] was inactive. For the same molecule, the Potency entry in test [3], in test [9], in [5], in test [6] and in test [7] was “inactive” throughout.
Take `CC[C@H](NC(=O)c1c(C)c(-c2ccccc2)nc2ccccc12)c1ccccc1`: the outcome in [1] and in test [4] was inactive. Further, the Potency in test [2] is 3.7 µM (active). For the same molecule, the Potency entry in test [9], in test [5], in [6] and in test [7] was “inactive” throughout.
For the molecule `O=C(O)C1=CCNCC1`, the molecule was called inactive in [1], in test [4] and in test [8]. Also, the Potency result in test [3], in [9], in test [5], in test [6] and in [7] was “inactive” in each case.
As for `C=CC[C@H](N)C(=O)O`, the result in test [1], in [4] and in test [8] was inactive. Further, the Potency entry in test [3], in test [5], in [6] and in [7] was “inactive” each time.
In the case of `O=C(O)c1ccccc1Nc1ccccc1`, the outcome in test [1] and in test [4] was inactive. The Potency result in test [3], in [5] and in test [6] was “inactive” throughout.
Regarding `CNc1ncnc2c1ncn2[C@H]1C[C@H](OP(=O)(O)O)[C@@H](COP(=O)(O)O)O1`, the molecule was called inactive in test [1], in test [4] and in [8]. Further, the Potency result in [3], in test [5], in test [6] and in test [7] was “inactive” in each case.
